Reference: the supplement of paper PMC12808144
Values without a mark were called inactive.

test system: NHEM-hTERT; assay: cell viability relative to DMSO control (fraction of DMSO control); higher = less cytotoxic, active = 0.5 or less; settings: 1 µM; 120 h
In short: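 The screen used 384-well plates acoustically pre-spotted with 315 approved anti-cancer drugs from TargetMol, each at 1 µM in duplicate. Into each well went 40 µl of cells, 2500 NHEM-hTERT immortalized melanocytes or 1500 of patient-derived Mel-DCC-11 or its resistant subline Mel-DCC-11-R, and plates were kept 120 h, with the subline also tested alongside 8 µM of its selecting drug. Readout was by ATPlite 1step luminescence. Viability values were normalised to vehicle-treated controls and averaged between duplicates.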

SMILES | cell viability
CS(=O)(=O)CCNCc1ccc(-c2ccc3ncnc(Nc4ccc(OCc5cccc(F)c5)c(Cl)c4)c3c2)o1.Cc1ccc(S(=O)(=O)O)cc1.Cc1ccc(S(=O)(=O)O)cc1.O [Lapatinib ditosylate monohydrate] | 1.05
Cl.N=c1ccn2c(n1)O[C@H]1[C@H](O)[C@@H](CO)O[C@H]12 [Cyclocytidine hydrochloride] | 0.845
Nc1nc(=O)c2c([nH]1)NCC(CNc1ccc(C(=O)N[C@@H](CCC(=O)[O-])C(=O)[O-])cc1)N2C=O.[Ca+2] (stereo partly drawn) [Calcium folinate] | 1.16
CC1=C(/C=C/C(C)=C/C=C/C(C)=C/C=C/C=C(C)/C=C/C=C(C)/C=C/C2=C(C)CCCC2(C)C)C(C)(C)CCC1 [Beta-Carotene] | 0.916
CO[C@H]1C=CO[C@@]2(C)Oc3c(C)c(O)c4c(O)c(c(/C=N/N5CCN(C)CC5)c(O)c4c3C2=O)NC(=O)/C(C)=C\C=C/[C@H](C)[C@H](O)[C@@H](C)[C@@H](O)[C@@H](C)[C@H](OC(C)=O)[C@@H]1C [Rifampicin] | 1.03
CC(O)(P(=O)(O)O)P(=O)(O)O [Etidronate] | 1.15
O=C(c1cc(Cc2n[nH]c(=O)c3ccccc23)ccc1F)N1CCN(C(=O)C2CC2)CC1 [Olaparib] | 0.988
CN(C)CCOc1ccc(/C(=C(/CCCl)c2ccccc2)c2ccccc2)cc1.O=C(O)CC(O)(CC(=O)O)C(=O)O [Toremifene citrate] | 0.992
